# Assay results from PubChem BioAssay (EPA / NIEHS).
# Where “and” joins values, the source holds several entries; their conditions need not be identical. Equal values may be shown once. Inconclusive results are not listed. Where a structure was tested more than once in an assay, its records may differ in their call. Calls of active or inactive are those of the source. How the source made its calls: active means hit-call score of the fitted dose curve at least 0.9, where 1 is the maximum; inconclusive means response in the unintended direction; inactive means score below 0.9.
# Experiments:
# [1] = biological target: Estrogen receptor (Homo sapiens) (UniProt P03372); experiment: OT_ER_ERaERa_1440: Odyssey Thera (OT) 24-hour HEK293T Protein-Complementation Assay for Estrogen Receptor-alpha/-alpha Homodimer (AID 2283349);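 further: hits raise fluorescence above DMSO for agonists and antagonists alike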
# Estrogen receptor (Homo sapiens), sequence (P03372 whole entry, looked up, the tested form may be a part): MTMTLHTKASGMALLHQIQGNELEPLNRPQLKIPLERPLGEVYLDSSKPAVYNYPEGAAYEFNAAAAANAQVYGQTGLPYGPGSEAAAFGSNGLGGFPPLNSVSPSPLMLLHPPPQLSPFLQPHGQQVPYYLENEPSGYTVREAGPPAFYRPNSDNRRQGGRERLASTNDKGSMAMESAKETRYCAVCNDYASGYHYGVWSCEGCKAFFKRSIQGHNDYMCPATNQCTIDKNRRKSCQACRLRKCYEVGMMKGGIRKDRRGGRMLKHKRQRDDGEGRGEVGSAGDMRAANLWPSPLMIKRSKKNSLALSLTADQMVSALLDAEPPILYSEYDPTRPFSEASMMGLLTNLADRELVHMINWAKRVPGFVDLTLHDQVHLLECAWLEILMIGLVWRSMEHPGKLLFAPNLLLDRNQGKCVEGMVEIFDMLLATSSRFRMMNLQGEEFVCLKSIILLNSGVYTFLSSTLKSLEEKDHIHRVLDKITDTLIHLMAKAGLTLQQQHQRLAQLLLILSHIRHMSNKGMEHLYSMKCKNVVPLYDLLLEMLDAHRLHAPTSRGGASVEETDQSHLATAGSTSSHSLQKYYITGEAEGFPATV
# In short: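 Protein-fragment complementation between two human ERα ligand-binding domains (aa 310-547) in stably transfected HEK293T cells was monitored after 24 h treatment, using fluorescence intensity relative to vehicle controls.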
# [2] = biological target: Estrogen receptor (Homo sapiens) (UniProt P03372); experiment: OT_ER_ERaERa_0480: Odyssey Thera (OT) 8-hour HEK293T Protein-Complementation Assay for Estrogen Receptor-alpha/-alpha Homodimer (AID 2283351);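 further: rise in fluorescence from reassembled reporter fragments on ERα LBD homodimer in nucleus or whole cell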
# In short: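 The readout is complementation of fragments fused to the human ER alpha ligand-binding domain (aa 310-547), stably expressed in HEK293T cells. After 8 h of exposure, the increase in nuclear/cytoplasmic fluorescence was measured by laser scanning cytometry and fitted relative to DMSO.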
# [3] = biological target: Estrogen receptor (Homo sapiens) + Estrogen receptor beta (Homo sapiens) (UniProt P03372+Q92731); experiment: OT_ER_ERaERb_0480: Odyssey Thera (OT) 8-hour HEK293T Protein-Complementation Assay for Estrogen Receptor-alpha/-beta Heterodimer (AID 2283352)
# Estrogen receptor (Homo sapiens) + Estrogen receptor beta (Homo sapiens), sequence (P03372 whole entry, looked up, the tested form may be a part): as above
# Estrogen receptor (Homo sapiens) + Estrogen receptor beta (Homo sapiens), sequence (Q92731 whole entry, looked up, the tested form may be a part): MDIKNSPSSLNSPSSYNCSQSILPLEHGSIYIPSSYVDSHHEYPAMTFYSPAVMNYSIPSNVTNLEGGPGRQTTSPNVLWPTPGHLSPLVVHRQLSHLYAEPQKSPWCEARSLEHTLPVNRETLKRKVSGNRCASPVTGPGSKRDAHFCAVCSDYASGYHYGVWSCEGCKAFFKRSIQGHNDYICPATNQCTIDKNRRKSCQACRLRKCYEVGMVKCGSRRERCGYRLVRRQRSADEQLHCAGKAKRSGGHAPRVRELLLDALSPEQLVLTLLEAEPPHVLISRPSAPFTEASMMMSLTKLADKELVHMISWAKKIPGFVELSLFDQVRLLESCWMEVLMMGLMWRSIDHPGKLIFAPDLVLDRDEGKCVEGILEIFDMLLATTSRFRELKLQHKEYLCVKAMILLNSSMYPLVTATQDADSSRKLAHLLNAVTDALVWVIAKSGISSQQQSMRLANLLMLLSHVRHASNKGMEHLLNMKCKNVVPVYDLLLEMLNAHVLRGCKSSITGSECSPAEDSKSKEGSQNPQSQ
# In short: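 Fluorescence intensity readout from a protein-fragment complementation reporter in HEK293T; ER-alpha/ER-beta LBD heterodimer. Dosing 8 h. Gain-of-signal fit relative to DMSO negative control; laser scanning cytometry of whole-well cell population.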
# [4] = biological target: chimpanzee Androgen Receptor (AR), AR (gene 747460) (UniProt O97775); experiment: NVS_NR_cAR: NovaScreen (NVS) Nuclear Receptor Binding Assay for chimpanzee Androgen Receptor (AR) (AID 2283346);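 further: radioligand displacement from AR measured by scintillation counting in a cell-free assay; a loss of bound radioligand signal versus DMSO counts as binding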
# chimpanzee Androgen Receptor (AR), AR (gene 747460), sequence (O97775 whole entry, looked up): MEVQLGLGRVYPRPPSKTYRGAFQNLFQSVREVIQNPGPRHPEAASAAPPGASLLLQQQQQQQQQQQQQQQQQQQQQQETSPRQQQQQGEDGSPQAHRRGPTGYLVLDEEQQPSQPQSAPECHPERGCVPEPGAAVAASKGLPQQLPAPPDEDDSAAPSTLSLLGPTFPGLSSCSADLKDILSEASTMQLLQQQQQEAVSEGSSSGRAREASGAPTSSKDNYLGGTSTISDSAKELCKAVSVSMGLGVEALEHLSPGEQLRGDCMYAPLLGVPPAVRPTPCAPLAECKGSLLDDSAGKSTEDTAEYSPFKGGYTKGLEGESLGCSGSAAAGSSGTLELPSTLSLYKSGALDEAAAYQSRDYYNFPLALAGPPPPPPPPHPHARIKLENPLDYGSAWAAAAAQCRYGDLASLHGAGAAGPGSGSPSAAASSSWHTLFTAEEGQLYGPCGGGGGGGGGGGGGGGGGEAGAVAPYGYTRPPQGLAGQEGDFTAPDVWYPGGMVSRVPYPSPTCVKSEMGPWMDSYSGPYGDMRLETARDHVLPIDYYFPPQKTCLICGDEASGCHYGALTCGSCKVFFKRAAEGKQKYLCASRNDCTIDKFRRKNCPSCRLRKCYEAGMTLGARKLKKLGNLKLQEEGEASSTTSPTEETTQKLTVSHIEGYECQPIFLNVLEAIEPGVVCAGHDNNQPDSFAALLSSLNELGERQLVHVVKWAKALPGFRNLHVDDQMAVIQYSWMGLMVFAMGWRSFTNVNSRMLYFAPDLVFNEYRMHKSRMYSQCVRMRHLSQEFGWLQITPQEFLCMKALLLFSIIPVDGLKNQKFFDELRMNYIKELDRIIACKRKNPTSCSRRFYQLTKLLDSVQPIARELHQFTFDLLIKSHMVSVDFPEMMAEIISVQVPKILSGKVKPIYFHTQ
# In short: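 Cell-free competition binding with insect-cell (Sf9/Sf21) extracted chimpanzee AR; scintillation signal from lysate at 72 h. Screened in duplicate at 25 uM, then concentration-response for actives; fitting relative to DMSO.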
# [5] = NVS_IC_rCaBTZCHL: NovaScreen (NVS) Ion Channel Assay for Calcium Channel, Type L, Benzothiazepine Site (CaBTZCHL) (AID 2283337)
# In short: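 Radioligand displacement at the benzothiazepine site using rat cortical membranes; bound label measured by filtration and scintillation counting 1.5 h after dosing. Single-point 25 uM in duplicate, then concentration series; DMSO baseline.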
# [6] = biological target: bovine Estrogen Receptor (ER), ESR1 (gene 407238) (UniProt P49884); experiment: NVS_NR_bER: NovaScreen (NVS) Nuclear Receptor Binding Assay for bovine Estrogen Receptor (ER) (AID 2283345);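 further: actives lower the bound radioligand count which means they displace the ER ligand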
# bovine Estrogen Receptor (ER), ESR1 (gene 407238), sequence (P49884 whole entry, looked up): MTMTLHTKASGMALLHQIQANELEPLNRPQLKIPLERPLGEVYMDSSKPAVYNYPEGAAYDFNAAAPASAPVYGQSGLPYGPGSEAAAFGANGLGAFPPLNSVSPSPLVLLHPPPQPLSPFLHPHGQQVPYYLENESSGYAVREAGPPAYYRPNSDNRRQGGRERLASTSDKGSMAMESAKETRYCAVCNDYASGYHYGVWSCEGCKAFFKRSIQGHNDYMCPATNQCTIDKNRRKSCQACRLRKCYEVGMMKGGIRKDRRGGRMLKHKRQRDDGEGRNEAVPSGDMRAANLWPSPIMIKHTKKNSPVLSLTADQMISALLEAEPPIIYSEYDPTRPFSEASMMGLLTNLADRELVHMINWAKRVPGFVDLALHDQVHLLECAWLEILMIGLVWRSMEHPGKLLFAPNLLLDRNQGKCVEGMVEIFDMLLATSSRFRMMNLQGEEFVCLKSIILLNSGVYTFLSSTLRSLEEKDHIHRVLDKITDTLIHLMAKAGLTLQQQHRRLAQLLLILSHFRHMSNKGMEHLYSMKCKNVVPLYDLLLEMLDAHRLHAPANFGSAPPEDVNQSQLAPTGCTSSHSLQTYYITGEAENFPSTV
# In short: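 Cell-free radioligand binding with receptor from bovine uterine membranes, read by scintillation counting 18 h after dosing. Loss of specific binding was scored against DMSO; primary screen at 25 uM in duplicate, actives then run as concentration series.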
# [7] = biological target: Estrogen receptor (Homo sapiens) (UniProt P03372); experiment: NVS_NR_hER: NovaScreen (NVS) Nuclear Receptor Binding Assay for human Estrogen Receptor (ER) (AID 2283348)
# In short: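 Scintillation signal from bound radioligand was measured 18 hours after chemical addition to cell-free MCF7 protein extracts, with DMSO as baseline. Activity was scored as signal loss; compounds ran first at 25 uM in duplicate.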
# [8] = biological target: human Peripheral-type Benzodiazepine Receptor (PBR), TSPO (gene 706) (UniProt P30536); experiment: NVS_MP_hPBR: NovaScreen (NVS) Membrane Protein Assay for human Peripheral-type Benzodiazepine Receptor (PBR) (AID 2283331);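 further: hits reduce radioligand binding relative to DMSO baseline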
# human Peripheral-type Benzodiazepine Receptor (PBR), TSPO (gene 706), sequence (P30536 whole entry, looked up): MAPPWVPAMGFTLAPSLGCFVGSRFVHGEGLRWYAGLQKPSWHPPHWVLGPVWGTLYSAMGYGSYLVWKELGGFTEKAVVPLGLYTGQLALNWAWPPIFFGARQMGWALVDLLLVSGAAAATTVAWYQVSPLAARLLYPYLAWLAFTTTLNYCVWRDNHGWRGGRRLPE
# In short: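 Scintillation counts of filter-bound radioligand served as read-out after 1 h chemical dosing of human colonic membrane preparations. Activity was scored as signal loss against DMSO; initial duplicates at 25 uM, confirmatory concentration series afterward.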
# [9] = biological target: rat Peripheral-type Benzodiazepine Receptor (PBR), Tspo (gene 24230) (UniProt P16257); experiment: NVS_MP_rPBR: NovaScreen (NVS) Membrane Protein Assay for rat Peripheral-type Benzodiazepine Receptor (PBR) (AID 2283335)
# rat Peripheral-type Benzodiazepine Receptor (PBR), Tspo (gene 24230), sequence (P16257 whole entry, looked up): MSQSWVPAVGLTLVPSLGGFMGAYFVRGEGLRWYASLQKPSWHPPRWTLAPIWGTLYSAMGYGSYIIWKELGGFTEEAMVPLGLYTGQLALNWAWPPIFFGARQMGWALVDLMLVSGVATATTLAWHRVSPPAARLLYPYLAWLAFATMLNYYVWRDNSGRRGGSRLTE
# In short: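 Rat kidney membranes; radioligand binding with displacement, filter-based scintillation counting, 1 h incubation. Primary screen in duplicate at 25 uM, actives followed in concentration series; loss of binding vs DMSO.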
# [10] = biological target: human Androgen Receptor (AR), AR (gene 367) (UniProt P10275); experiment: NVS_NR_hAR: NovaScreen (NVS) Nuclear Receptor Binding Assay for human Androgen Receptor (AR) (AID 2283332)
# human Androgen Receptor (AR), AR (gene 367), sequence (P10275 whole entry, looked up): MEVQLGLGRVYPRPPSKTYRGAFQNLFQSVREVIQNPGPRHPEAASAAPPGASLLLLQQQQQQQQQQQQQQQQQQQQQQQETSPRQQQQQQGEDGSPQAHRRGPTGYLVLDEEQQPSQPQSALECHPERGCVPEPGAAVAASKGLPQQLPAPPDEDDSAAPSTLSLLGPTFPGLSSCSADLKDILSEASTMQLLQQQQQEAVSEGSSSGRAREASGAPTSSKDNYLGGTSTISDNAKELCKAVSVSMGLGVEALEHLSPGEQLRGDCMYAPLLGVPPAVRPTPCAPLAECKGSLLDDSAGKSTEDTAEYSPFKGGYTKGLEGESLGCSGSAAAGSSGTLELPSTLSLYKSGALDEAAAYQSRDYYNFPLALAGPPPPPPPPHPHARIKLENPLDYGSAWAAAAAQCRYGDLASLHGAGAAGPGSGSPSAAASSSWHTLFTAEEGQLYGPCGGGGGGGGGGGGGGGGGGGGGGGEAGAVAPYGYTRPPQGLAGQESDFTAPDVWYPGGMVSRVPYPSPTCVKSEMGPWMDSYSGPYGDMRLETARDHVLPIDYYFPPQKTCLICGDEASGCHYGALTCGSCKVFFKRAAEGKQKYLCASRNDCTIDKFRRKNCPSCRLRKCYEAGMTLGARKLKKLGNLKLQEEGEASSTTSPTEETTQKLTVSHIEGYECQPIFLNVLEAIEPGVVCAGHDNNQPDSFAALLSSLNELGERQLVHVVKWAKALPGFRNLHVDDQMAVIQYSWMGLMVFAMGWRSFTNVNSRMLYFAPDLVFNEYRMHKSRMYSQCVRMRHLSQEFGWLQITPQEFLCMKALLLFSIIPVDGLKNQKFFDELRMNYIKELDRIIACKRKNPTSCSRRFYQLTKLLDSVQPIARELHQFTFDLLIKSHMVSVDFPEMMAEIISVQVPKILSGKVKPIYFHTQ
# In short: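 Radioligand competitive binding, scintillation read-out, in cell-free extract from LnCAP, measured 20 h after dosing. Screened first in duplicate at 25 uM, then concentration series for actives; activity fitted against DMSO.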
smiles,measurement,setting,value
CC/C=C\CCOC(C)=O,outcome,[1],inactive
same,outcome,[2],inactive
same,outcome,[3],inactive
CCN(Cc1cccc(S(=O)(=O)O)c1)c1ccc(C(=C2C=CC(=[N+](CC)Cc3cccc(S(=O)(=O)O)c3)C=C2)c2ccc(O)cc2S(=O)(=O)[O-])cc1,AC50,[4],13.2 µM (active)
same,outcome,[1],inactive
same,outcome,[2],inactive
same,outcome,[3],inactive
Oc1ccc(Nc2ccccc2)cc1,outcome,[5],inactive
same,AC50,[6],25 µM (active)
same,AC50,[7],8.86 µM (active)
Nc1ccc([N+](=O)[O-])cc1O,outcome,[6],inactive
same,outcome,[7],inactive
[Co],outcome,[1],inactive
same,outcome,[2],inactive
same,outcome,[3],inactive
CCN(CC)c1ccc2c(C)cc(=O)oc2c1,AC50,[8],4.66 µM (active)
same,AC50,[9],3.32 µM (active)
same,outcome,[6],inactive
same,AC50,[4],5 µM (active)
O=S(=O)(O)c1ccc2ccccc2c1,outcome,[1],inactive
same,outcome,[2],inactive
CNC(=S)NC,outcome,[1],inactive
same,outcome,[2],inactive
CCCCC(CC)COP(=O)(O)OCC(CC)CCCC (configuration not stated),outcome,[7],inactive
same,outcome,[1],inactive
same,outcome,[2],inactive
CCCCCCOC(=O)c1ccccc1O,outcome,[1],inactive
same,outcome,[2],inactive
same,AC50,[3],60.2 µM (active)
C(=C(c1ccccc1)c1ccccc1)c1ccccc1,outcome,[6],inactive
same,outcome,[7],inactive
same,AC50,[1],43.1 µM (active)
same,AC50,[2],5.6 µM (active)
same,AC50,[3],9.47 µM (active)
COC(=O)C1CCC(C(=O)OC)CC1 (configuration not stated),outcome,[1],inactive
same,outcome,[2],inactive
same,outcome,[3],inactive
CCCCOc1ccc(N)cc1,outcome,[1],inactive
same,outcome,[2],inactive
same,outcome,[3],inactive
Cc1cc(C)cc(O)c1,outcome,[7],inactive
same,outcome,[1],inactive
same,outcome,[2],inactive
same,outcome,[3],inactive
C1COCCN1,outcome,[1],inactive
same,outcome,[2],inactive
same,outcome,[3],inactive
Nc1ccc(Oc2cccc(Oc3ccc(N)cc3)c2)cc1,AC50,[9],13.3 µM (active)
CC(C)OC(=O)c1ccccc1C(=O)OC(C)C,AC50,[8],11.5 µM (active)
same,AC50,[9],9.08 µM (active)
same,outcome,[1],inactive
same,AC50,[2],62.8 µM (active)
Cc1ccc(S(=O)(=O)NCl)cc1,outcome,[1],inactive
same,outcome,[2],inactive
CCCCCCC(C)OC(=O)CCCCC(=O)OC(C)CCCCCC (configuration not stated),AC50,[8],10.2 µM (active)
same,outcome,[4],inactive
same,outcome,[1],inactive
same,outcome,[2],inactive
same,outcome,[3],inactive
CCCCCCCCCCCCCCCC[N+](C)(C)Cc1ccccc1,AC50,[8],41.3 µM (active)
same,AC50,[9],9.82 µM (active)
same,outcome,[6],inactive
same,outcome,[7],inactive
CN(C)Cc1ccccc1O,outcome,[7],inactive
same,outcome,[1],inactive
same,outcome,[2],inactive
same,outcome,[3],inactive
CCCCCCOC(=O)c1ccccc1,outcome,[1],inactive
same,outcome,[2],inactive
same,outcome,[3],inactive
CC(=O)Nc1ccc(N=Nc2cc(C)ccc2O)cc1,AC50,[8],2.21 µM (active)
same,AC50,[10],31.4 µM (active)
same,outcome,[4],inactive
c1ccc(B(c2ccccc2)c2ccccc2)cc1,outcome,[6],inactive
same,AC50,[4],17.5 µM (active)
same,AC50,[7],13.9 µM (active)
same,AC50,[1],78.5 µM (active)
same,AC50,[2],55.7 µM (active)
CC(CCl)OP(=O)(OC(C)CCl)OC(C)CCl (configuration not stated),AC50,[8],23.8 µM (active)
same,AC50,[9],4.23 µM (active) and 14.6 µM (active)
same,outcome,[1],inactive
same,outcome,[2],inactive
same,outcome,[3],inactive
CC(Cc1ccc(O)c(O)c1)C(C)Cc1ccc(O)c(O)c1 (configuration not stated),AC50,[9],6.77 µM (active)
same,AC50,[6],11.1 µM (active)
same,AC50,[7],0.705 µM (active)
same,AC50,[1],11.9 µM (active)
same,AC50,[2],11.9 µM (active)
same,AC50,[3],2.42 µM (active)
C#C[C@]1(O)CC[C@H]2[C@@H]3CCc4cc(OC)ccc4[C@H]3CC[C@@]21C,AC50,[6],0.0305 µM (active)
same,AC50,[4],3.99 µM (active)
same,AC50,[7],0.00229 µM (active)
same,outcome,[7],inactive
same,AC50,[1],17.1 µM (active)
same,AC50,[2],9.95 µM (active)
O=C(OCCOCCOCCOC(=O)c1ccccc1)c1ccccc1,AC50,[8],9.76 µM (active)
same,outcome,[1],inactive
same,outcome,[2],inactive
same,outcome,[3],inactive
CCCCOCCOCCOC(=O)CCCCC(=O)OCCOCCOCCCC,outcome,[8],inactive
OC[C@@H](O)[C@@H](O)[C@H](O)[C@@H](O)CO,outcome,[1],inactive
same,outcome,[2],inactive
